Reference: PubChem BioAssay AID2642 (Johns Hopkins Ion Channel Center, 2010)
In all, about 310,000 compounds went through this assay and about 3,900 (1.3%) were called active.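 Rule for the calls: active = compounds whose thallium flux B-score, printed positive for inhibition, exceeds three library SD while starting fluorescence stays within three; inactive = the rest.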 The entries come from a sample that favours actives as a whole.

These compounds were tested against Potassium voltage-gated channel subfamily KQT member 1 (Homo sapiens) (UniProt P51787) (assay: inhibitors of human KCNQ1 channel, primary screen, cell-based, thallium flux, high-throughput (AID 2642;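 note: channel opened by potassium depolarization with thallium stimulus after 20 min compound exposure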)). Conditions: CHO-K1 KCNQ1, FluxOR thallium flux fluorescence, at 10 µM; stronger effect = higher value.
Chain of Potassium voltage-gated channel subfamily KQT member 1 (Homo sapiens) (P51787 whole entry, looked up): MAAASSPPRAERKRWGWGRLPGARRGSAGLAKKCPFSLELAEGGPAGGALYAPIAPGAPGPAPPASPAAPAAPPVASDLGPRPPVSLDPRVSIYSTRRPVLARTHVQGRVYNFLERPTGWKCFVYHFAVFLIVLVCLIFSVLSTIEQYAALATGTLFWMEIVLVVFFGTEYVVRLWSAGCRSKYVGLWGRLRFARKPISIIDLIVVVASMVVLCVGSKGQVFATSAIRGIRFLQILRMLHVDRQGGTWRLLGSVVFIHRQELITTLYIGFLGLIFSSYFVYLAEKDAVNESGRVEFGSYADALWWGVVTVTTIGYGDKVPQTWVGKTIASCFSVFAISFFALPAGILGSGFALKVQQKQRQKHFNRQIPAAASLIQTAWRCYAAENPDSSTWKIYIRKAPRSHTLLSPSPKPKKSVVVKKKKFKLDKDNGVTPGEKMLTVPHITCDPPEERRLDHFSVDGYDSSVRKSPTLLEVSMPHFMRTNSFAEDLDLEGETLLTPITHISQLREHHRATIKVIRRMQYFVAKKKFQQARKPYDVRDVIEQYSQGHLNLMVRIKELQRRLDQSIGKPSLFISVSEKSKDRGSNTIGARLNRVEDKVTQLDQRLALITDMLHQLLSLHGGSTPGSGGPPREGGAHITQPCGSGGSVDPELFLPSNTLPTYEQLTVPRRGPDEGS

Structure (SMILES) | B-score
Cc1noc(/C=C/c2ccco2)c1S(=O)(=O)N1CCC(C(=O)N2CCc3ccccc32)CC1 | inactive
CCN(CC(=O)Nc1c(F)cccc1F)C(=O)c1ccc(Sc2nncn2C)c([N+](=O)[O-])c1 | inactive
COc1ccc(NC(C)=O)cc1NC(=O)CN1CCN(C2c3ccccc3-c3ccccc32)CC1 | inactive
COc1ccc(S(=O)(=O)N2CCCC2CNC(=O)C(=O)NC2CC2)cc1 (stereo not drawn) | inactive
CC(=O)c1cccc(NC(=O)c2ccncc2)c1 | inactive
CC(C)(C)NS(=O)(=O)CC12CCC(CC1=O)C2(C)C (stereo not drawn) | inactive
O=C(CCC(=O)c1cccs1)Nc1nc2ccccc2s1 | inactive
FC(F)(F)c1cc(-c2ccco2)nc(NCc2ccc(Cl)cc2)n1 | 11 (active)
CCOC(=O)CSC1=C(C#N)C(c2sccc2C)CC(=O)N1 (stereo not drawn) | inactive
COCCn1c(N)c(NCc2ccccc2)c(=O)[nH]c1=O | inactive
CSc1ccc(S(=O)(=O)N2CCC(C(=O)NCc3ccncc3)CC2)cc1 | inactive
CCc1nc2nc(C)c(NS(=O)(=O)c3ccc4c(c3)CCCC4)c(=O)n2[nH]1 | inactive
COc1ccc(C)cc1NC(=O)NCCCCc1ccccc1 | inactive
COc1ccc(S(=O)(=O)NCCCc2ccccc2)cc1 | inactive
O=C(Nc1cccc([N+](=O)[O-])c1)N1CCc2ccccc2C1 | 7 (active)
COc1ccc(-c2csc3ncnc(N4CCN(S(=O)(=O)c5ccccc5C#N)CC4)c23)cc1 | inactive
O=C(O)CCCCCCCCCC[n+]1ccccc1 | inactive
COc1ccc(CC(=O)N/N=C/c2cc([N+](=O)[O-])cc(Br)c2O)cc1 | inactive
O=C(CCc1ccccc1)Nc1ncc([N+](=O)[O-])s1 | inactive
CCc1ccc(N(CC(=O)Nc2sc3c(c2C(=O)OC)CCCC3)S(C)(=O)=O)cc1 | inactive
CC(=O)N/C(=C/c1ccc(Cl)cc1)C(=O)NCCc1c[nH]c2ccccc12 | inactive
CCOC(=O)C1CCN(c2ncnc3c2c(-c2ccccc2)cn3-c2ccc(C)cc2)CC1 | inactive

Structure (SMILES) | B-score
O=C(N/N=C/c1cc2c(cc1Br)OCO2)C1COc2ccccc2O1 (stereo not drawn) | inactive
C=CCn1c(SCC(N)=O)nnc1-c1cc2c(s1)CCC(CC)C2 (stereo not drawn) | inactive
CCOn1c(SC(C)C)nc2ccccc2c1=O | inactive
Cc1ccc(C(=O)c2c(NC(=O)c3ccccc3)sc(C)c2C)cc1 | 6 (active)
Cc1ccc(CS(=O)Cc2ccc(C(=O)N3CCOCC3)o2)cc1 (stereo not drawn) | inactive
NC(=O)[C@H]1CC2(CC(c3cccc(NC(=O)[C@H]4CCC(=O)N4)c3)=NO2)CN1C(=O)c1ccccc1C(=O)c1ccccc1 (stereo partly drawn) | inactive
Cc1cccc(C(=O)Nc2nnc(S(=O)(=O)N3CCCCCC3)s2)c1 | inactive
CC1(C)NC(=O)N(CC(=O)Nc2cc(C(F)(F)F)cc(C(F)(F)F)c2)C1=O | inactive
COc1cccc(/C=N/Nc2cc(C)nc(-c3ccccc3O)n2)c1O | 7 (active)
CCOC(=O)CC1COCCN1C(=O)c1cc(COc2ccc(F)c(F)c2)on1 (stereo not drawn) | inactive
O=C(NCCN1CCOCC1)/C(=C/c1ccc(F)cc1)NC(=O)c1ccccc1 | inactive
CC(C)CNc1ncnc2c1cnn2Cc1ccc(Cl)cc1 | inactive
CCc1cc(=O)oc2cc(C)cc(OCC(=O)N3CCC[C@@H]3C(=O)O)c12 | inactive
COCCOC1CCN(C(=O)c2ccc(OC)c(OC3CCN(C(C)C)CC3)c2)CC1 | inactive
Cc1cc(Cl)ccc1NC(=S)NCCCN1CCCC1=O | inactive
COC(=O)[C@@H](Cc1ccccc1)NC(=O)NCCc1ccccc1 | inactive
CCN1CCN(C(=O)CN(C)S(=O)(=O)c2ccc3ccccc3c2)CC1 | inactive
Cc1ccccc1-n1cc(CNC(=O)C2CCC(=O)N(C3CC3)C2)cn1 (stereo not drawn) | inactive
C=C(C)C(=O)Nc1cccc(C(C)=O)c1 | inactive
COc1ccccc1N(C)S(=O)(=O)c1ccc(Cl)c(C(=O)N2CCC(C(N)=O)CC2)c1 | inactive
O=C(Nc1cccc(Br)c1)c1ccc2snnc2c1 | inactive
CCOC(=O)N1CCN(CCC(=O)Nc2ccccc2)CC1 | inactive

Structure (SMILES) | B-score
S=C(NCC1CCCO1)N1CCN(c2ccc(Cl)c(Cl)c2)CC1 (stereo not drawn) | 7 (active)
Cc1cc(OCc2cc(C(=O)NCc3cc(C(C)C)no3)no2)cc(C)c1Cl | inactive
C/C(N)=C(/C#N)C(=O)COC(=O)C1CCN(C(=O)c2ccc(Cl)cc2)CC1 | inactive
CCOc1ccc2nc(NC(=O)c3cc([N+](=O)[O-])ccc3N3CCOCC3)sc2c1 | inactive
Cc1ccc(Cl)cc1NC(=O)C1CCCN(c2cnccn2)C1 (stereo not drawn) | inactive
COC(=O)c1c(NC(=O)COC(=O)[C@@H](NS(=O)(=O)c2ccccc2)C(C)C)sc2c1CCC2 | inactive
CCCCCCOc1ccc(OC(=O)c2cccnc2)cc1 | inactive
CCc1nnc(NC(=O)CSc2nnc(COc3ccc(C#N)cc3)n2-c2ccccc2)s1 | inactive
COc1ccc(C)cc1NC(=O)C(Sc1ccccc1)c1ccccc1 (stereo not drawn) | 6 (active)
O=C1CCN(Cc2ccccc2)CCN1[C@H](CSc1ccccc1)c1ccccc1 | inactive
CC1CCC2(CC1)NC(=O)N(CC(=O)c1cccn1C)C2=O (stereo not drawn) | 7 (active)
Cc1cc(C(F)(F)F)nn1-c1nc(-c2ccco2)cc(C(F)(F)F)n1 | inactive
Cn1nccc1C(=O)NC1CCCc2c1cnn2-c1ccc(F)cc1F (stereo not drawn) | 9 (active)
COc1cccc(COC(=O)C2CCN(S(=O)(=O)c3cccs3)CC2)c1OC | inactive
COc1ccc(CCNc2ncnc3c2nnn3Cc2ccccc2)cc1 | inactive
C#CCCOC(=O)N1C2=NC(C(=O)OC)=C(C(=O)OC)[C@@H]3N(C)c4ccc(OC)cc4[C@]23C[C@H]1C(=O)OC | inactive
O=C(c1c(F)cccc1Cl)N1CCN(c2ccccn2)CC1 | inactive
CCc1ccc(OCC(=O)NCC(c2ccc(Cl)cc2)N2CCCCC2)cc1 (stereo not drawn) | inactive
O=C(Nc1ncc([N+](=O)[O-])s1)C1COc2ccccc2O1 (stereo not drawn) | inactive
CCc1ccc(NC(=O)N2CCc3ccccc3C2)cc1 | inactive
N#Cc1c(NC(=O)CCCN2C(=O)c3ccccc3C2=O)oc(-c2ccccc2)c1-c1ccccc1 | 6 (active)
O=C(NNC(=S)NC(=O)c1cn(-c2ccccc2)nc1-c1ccccc1)c1ccncc1 | 6 (active)

Structure (SMILES) | B-score
CC(OC(=O)CN1C(=O)COc2ccccc21)C(=O)NCc1ccc(F)cc1 (stereo not drawn) | inactive
COc1ccc(OC)c(CCNC(=O)CCn2ccc3cc(S(=O)(=O)N4CCCC4)ccc32)c1 | inactive
CCCCSc1[nH]c(=O)c(C(=O)OCC)cc1C#N | inactive
O=C1CCC(=O)N1c1ccc(NCCc2ccccc2F)c([N+](=O)[O-])c1 | inactive
COC(=O)C[n+]1cccc2ccccc21 | 8 (active)
O=C(c1ccc2c(c1)N(Cc1ccc(F)cc1)C(=O)c1ccccc1S2(=O)=O)N1CCN(c2ccccn2)CC1 | inactive
Clc1ccccc1CSc1nnc(-c2ccco2)c(-c2ccco2)n1 | 11 (active)
Cc1ccc2nc(-c3ccncc3)cc(C(=O)Nc3ccc(OC(F)F)cc3)c2c1 | inactive
CCc1nc(N2CCN(C(C)=O)CC2)c2c3c(sc2n1)CCCC3 | inactive
CC(C)(CCl)C(=O)Nc1ccc(Sc2ccc(F)cc2)cc1 | 9 (active)
Cc1cccc[n+]1CC(=O)c1ccccc1 | inactive
Cc1cccc(-c2nc3ccc(C(=O)NCCN4CCN(C)CC4)cc3nc2-c2cccc(C)c2)c1 | 7 (active)
COc1ccc(-c2c(C#Cc3ccccc3)c3ccccc3n2C)cc1 | inactive
COc1cc(C(C(=O)NC2CCCC2)N(Cc2ccccc2)C(=O)c2snc(C(N)=O)c2N)ccc1O (stereo not drawn) | inactive
CCN1CCN(CCNC(=O)c2ccc(/C=C3/Sc4ccccc4N(Cc4cccc(C)c4)C3=O)cc2)CC1 | 13 (active)
NC(=O)C1CCN(C(=O)c2ccc3c(=O)n(Cc4cccc(Br)c4)c(=S)[nH]c3c2)CC1 | inactive
Cc1cccc(N2CCN(C(c3ccccc3)c3nnnn3CC3CCCO3)CC2)c1C (stereo not drawn) | 6 (active)
C=CCOc1cccc(C2C(C(=O)c3ccc(C)o3)=C(O)C(=O)N2c2nnc(C)s2)c1 (stereo not drawn) | 11 (active)
COc1cc(S(=O)(=O)N2CCOCC2)ccc1NC(=O)COc1ccc(N(C)S(=O)(=O)c2ccc(C)cc2)cc1 | 13 (active)
COc1cnc(-c2ccccn2)nc1Oc1ccc(C(C)(C)C)cc1 | inactive
O=C(CS(=O)(=O)c1cn(Cc2ccc(Cl)cc2)c2ccccc12)N1CCOCC1 | inactive
Cc1cccc(CN2CCC(n3nccc3NC(=O)c3ccccc3C)CC2)n1 | inactive

Structure (SMILES) | B-score
CC(C)(C)n1nnnc1C(c1cccs1)N(Cc1cccnc1)CC1CCCO1 (stereo not drawn) | inactive
CCC(=O)c1ccc(OCC(O)Cn2nc(C)c(C(C)=O)c2C)cc1 (stereo not drawn) | inactive
CC(C)(C)NS(=O)(=O)c1ccc(NC(=O)C2CCCO2)cc1 (stereo not drawn) | inactive
CCCNC(=O)c1ccc(N2CCC3(CC2)CC(c2cccc(Br)c2)=NO3)c(NC(=O)c2ccco2)c1 | 6 (active)
O=C(Nc1sc2c(c1C(=O)O)CCC2)c1ccccc1F | inactive
CCCCCCCCn1c2c(c(=N)c3c1CCC3)CCCC2 | 10 (active)
COc1ccc(CN(C)C(=O)Cc2c[nH]c3ccccc23)c(OC)c1OC | inactive
C=CCSc1nsc(NC(=O)Nc2cccc(C(C)=O)c2)n1 | 12 (active)
COc1ccc(/C=C(\NC(=O)c2ccc(OCC(C)C)cc2)C(=O)OCc2ccco2)cc1 | inactive
N/C(=N\c1nc2ccccc2o1)NC(=O)C(Cc1ccccc1)N1C(=O)c2ccccc2C1=O (stereo not drawn) | inactive
COCCN(C(=S)Nc1cccc(Cl)c1C)C(C)c1ccco1 (stereo not drawn) | inactive
CC(=O)C(C)n1cnc2scc(-c3ccc(C)cc3)c2c1=O (stereo not drawn) | inactive
Cc1ccc2c(Cl)c(C(=O)Nc3nn[nH]n3)sc2c1 | inactive
CCCCCCOC(=O)NCC(O)c1ccccc1 (stereo not drawn) | inactive
CN1C2CCC1/C(=C\c1ccccc1Cl)C(=O)/C2=C\c1ccccc1Cl | 10 (active)
COc1ccc(-c2oc3ncnc(NCCCO)c3c2-c2ccc(OC)cc2)cc1 | inactive
NC(=O)c1ncc(C(F)(F)F)cc1Oc1ccc(F)cc1 | inactive
O=C(NC1CCC(O)CC1)c1ccccc1OCc1ccc(F)cc1 (stereo not drawn) | inactive
CCn1cc(CNC(=O)c2cc([N+](=O)[O-])c(C)c([N+](=O)[O-])c2)cn1 | inactive
CC1(c2nnc(Cc3ccccc3)o2)CC(c2ccccc2F)=NO1 (stereo not drawn) | inactive
